In PMC4242493, “Sequence specificity incompletely defines the genome-wide occupancy of Myc”:
The full ranking holds about 33,000 sequences; the median of “normalized occupancy” is about 0.075, and the highest 2% start at about 0.095. The entries come from a sample that favours the highest values as a whole.

Each sequence was assayed against MaxL homodimer (Homo sapiens, UniProt P61244 1-160) (assay: universal protein-binding microarray (PBM); PBS-based mixture, 10 nM His-tagged protein dimer, 2% milk, 200 ng/uL BSA, 50 ng/uL salmon testes DNA, 0.02% TX-100; detection with Alexa 488 anti-His antibody;; high values mean tight binding). Conditions: protein: recombinant; tags: C-terminal His-tag (pET21a); chain copies: 2; dsDNA, one strand shown.
Sequence of MaxL homodimer (P61244 whole entry): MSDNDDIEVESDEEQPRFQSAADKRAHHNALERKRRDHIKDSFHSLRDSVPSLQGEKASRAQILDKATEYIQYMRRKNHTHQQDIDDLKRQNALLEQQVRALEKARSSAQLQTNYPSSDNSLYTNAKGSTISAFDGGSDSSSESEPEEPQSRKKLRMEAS
Method in brief: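 His-tagged protein dimer at 10 nM was bound to Agilent 4 x 44 K 'all 10-mer' universal arrays and detected with 10 ng/μL fluorophore-conjugated anti-His antibody on a GenePix 4400A, giving an intensity per 8-mer. Binding occupancy normalises each intensity to the top-ranked one.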
AGCGTGAT gave a binding signal of 0.1 normalized occupancy. ATCATATA gave a binding signal of 0.0893 normalized occupancy. In the case of CACGTTCC, the binding signal is reported as 0.096 normalized occupancy. For AGCATGCG, the binding signal was 0.124 normalized occupancy. For TGATTCCA, the binding signal was 0.0829 normalized occupancy. With ATTTTCTA the binding signal was 0.0856 normalized occupancy. AGGCATGG gave a binding signal of 0.0974 normalized occupancy. In the case of ACGCGTAA, the binding signal is reported as 0.0882 normalized occupancy. CGACTAAA showed a binding signal of 0.0736 normalized occupancy. GAGCTATA gave a binding signal of 0.0729 normalized occupancy. CAACTATG was tested, and the binding signal was 0.0846 normalized occupancy. With AACAGGTC the binding signal was 0.0733 normalized occupancy. ACGTGTGA gave a binding signal of 0.105 normalized occupancy. Work on CCGCGAGG yielded a binding signal of 0.0805 normalized occupancy. Work on AAATGTTG yielded a binding signal of 0.0794 normalized occupancy. For ATGTAGTG, the binding signal was 0.0796 normalized occupancy. AGAGGCAC showed a binding signal of 0.0762 normalized occupancy. With ATCATTCG the binding signal was 0.0804 normalized occupancy. AGAGCATA gave a binding signal of 0.0815 normalized occupancy. For CATCTGTC, the binding signal was 0.0856 normalized occupancy. AACGCTTA gave a binding signal of 0.0733 normalized occupancy. In the case of CCGTGTTA, the binding signal is reported as 0.0848 normalized occupancy. For TATAAACA, the binding signal was 0.0776 normalized occupancy. Sequence CCACGCTA has a binding signal of 0.0973 normalized occupancy. For ACATGCCA, the binding signal was 0.0967 normalized occupancy. In the case of CACGTGGA, the binding signal is reported as 0.768 normalized occupancy. For GCATGATA, the binding signal was 0.0994 normalized occupancy. In the case of GGAGTGCA, the binding signal is reported as 0.0787 normalized occupancy. For AAGAAGGC, the binding signal was 0.0751 normalized occupancy. GCTCCCAC was tested, and the binding signal was 0.075 normalized occupancy. ACCATAAG gave a binding signal of 0.0853 normalized occupancy. For AACGTGCC, the binding signal was 0.096 normalized occupancy. For GATTTGAC, the binding signal was 0.0751 normalized occupancy. CGCGCTTC showed a binding signal of 0.0753 normalized occupancy. For AATGAGTA, the binding signal was 0.077 normalized occupancy. GTTTCTTA was tested, and the binding signal was 0.0733 normalized occupancy. For AAAACGTA, the binding signal was 0.0744 normalized occupancy. CACGCTAG gave a binding signal of 0.0976 normalized occupancy. For CCCCGCAG, the binding signal was 0.072 normalized occupancy. Work on CGCATCTC yielded a binding signal of 0.0769 normalized occupancy. ATGTGCAC was tested, and the binding signal was 0.0959 normalized occupancy. GCTACCAA was tested, and the binding signal was 0.0737 normalized occupancy. For GTAGTCCA, the binding signal was 0.0722 normalized occupancy. For AACGCGCG, the binding signal was 0.0803 normalized occupancy. ATTTTAAC was tested, and the binding signal was 0.0737 normalized occupancy. For CGAATGCG, the binding signal was 0.0744 normalized occupancy. GGGACCAC showed a binding signal of 0.078 normalized occupancy. In the case of GACCATGC, the binding signal is reported as 0.109 normalized occupancy. Work on CGCCATGC yielded a binding signal of 0.0988 normalized occupancy. Sequence CCGTGGTA has a binding signal of 0.0806 normalized occupancy. AATGCTCG showed a binding signal of 0.0783 normalized occupancy. With ATGTAGGC the binding signal was 0.0776 normalized occupancy. GGGTGACC gave a binding signal of 0.0751 normalized occupancy. CACGCAAG showed a binding signal of 0.0838 normalized occupancy. In the case of ACACTCTG, the binding signal is reported as 0.0741 normalized occupancy. AATGCAGA gave a binding signal of 0.0752 normalized occupancy. With TCTCCAAA the binding signal was 0.0803 normalized occupancy. Sequence CCACGCCC has a binding signal of 0.0948 normalized occupancy. For AGCATAGG, the binding signal was 0.0718 normalized occupancy. For AAACGTAT, the binding signal was 0.0746 normalized occupancy. In the case of CAACGCGC, the binding signal is reported as 0.0787 normalized occupancy. With ATGAGGGC the binding signal was 0.0956 normalized occupancy. With AACACAGC the binding signal was 0.0787 normalized occupancy. Work on AATGCTGG yielded a binding signal of 0.0789 normalized occupancy. Sequence CGCCTCTC has a binding signal of 0.0756 normalized occupancy. CATACACA showed a binding signal of 0.0892 normalized occupancy. For AAGGTGGC, the binding signal was 0.0758 normalized occupancy. Sequence ACATCACG has a binding signal of 0.0884 normalized occupancy. CGGCATCA gave a binding signal of 0.0791 normalized occupancy. AACATGAA gave a binding signal of 0.0878 normalized occupancy. Work on CGTGATCC yielded a binding signal of 0.0811 normalized occupancy. CATTAGCG was tested, and the binding signal was 0.0779 normalized occupancy. For ACCCCATC, the binding signal was 0.0823 normalized occupancy. ATGGCACA was tested, and the binding signal was 0.0786 normalized occupancy. Work on CCCATGGC yielded a binding signal of 0.0849 normalized occupancy. GCCGTGGA was tested, and the binding signal was 0.0736 normalized occupancy. AATTAAAT gave a binding signal of 0.0748 normalized occupancy. CTATAGGA showed a binding signal of 0.0753 normalized occupancy. CAAGGGAA was tested, and the binding signal was 0.0781 normalized occupancy. AACGTGTA was tested, and the binding signal was 0.11 normalized occupancy. GCGTGTAA gave a binding signal of 0.0923 normalized occupancy. Work on AAATGCGA yielded a binding signal of 0.0758 normalized occupancy. CATCACGA showed a binding signal of 0.0811 normalized occupancy. ATTGTTAA showed a binding signal of 0.0765 normalized occupancy. In the case of TCTAGCCA, the binding signal is reported as 0.0723 normalized occupancy. Sequence CACGCTGA has a binding signal of 0.115 normalized occupancy. For CCTTTATA, the binding signal was 0.0822 normalized occupancy. In the case of AGATGGAA, the binding signal is reported as 0.0827 normalized occupancy. CCCCATTC gave a binding signal of 0.0826 normalized occupancy. ATGACATG showed a binding signal of 0.0993 normalized occupancy. Sequence CAATGCGA has a binding signal of 0.0774 normalized occupancy. CTTCGTGC was tested, and the binding signal was 0.0757 normalized occupancy. Sequence CGCGCGCA has a binding signal of 0.075 normalized occupancy. CACGCTTA gave a binding signal of 0.103 normalized occupancy. In the case of GGATGTGA, the binding signal is reported as 0.0786 normalized occupancy. Sequence CACGTAAG has a binding signal of 0.0796 normalized occupancy. AATGGCTC showed a binding signal of 0.0777 normalized occupancy. Sequence CCCGTGCG has a binding signal of 0.0872 normalized occupancy. Work on AACGTATA yielded a binding signal of 0.0869 normalized occupancy. In the case of CCGTGGTC, the binding signal is reported as 0.074 normalized occupancy. AAGGTGCT showed a binding signal of 0.0733 normalized occupancy. For ACACGATA, the binding signal was 0.0824 normalized occupancy. GAGGCAGA was tested, and the binding signal was 0.0719 normalized occupancy. For AGACGTTA, the binding signal was 0.0775 normalized occupancy. Sequence CACATGAA has a binding signal of 0.104 normalized occupancy. Sequence TACCTTGA has a binding signal of 0.0849 normalized occupancy. Sequence GGCTATCA has a binding signal of 0.0738 normalized occupancy. AACACGAT gave a binding signal of 0.0845 normalized occupancy. With AGGCATTC the binding signal was 0.0762 normalized occupancy. In the case of CATGAGTC, the binding signal is reported as 0.091 normalized occupancy. For ATGTGCGA, the binding signal was 0.0863 normalized occupancy. In the case of AACACACA, the binding signal is reported as 0.0847 normalized occupancy. With GATGCACC the binding signal was 0.0775 normalized occupancy. CCCGCGGG was tested, and the binding signal was 0.0758 normalized occupancy. In the case of ATCATATG, the binding signal is reported as 0.0972 normalized occupancy. Sequence GCACGCAC has a binding signal of 0.0902 normalized occupancy. In the case of ACGCGTCA, the binding signal is reported as 0.0796 normalized occupancy. CTCACTTC gave a binding signal of 0.0734 normalized occupancy. CCATGTTA was tested, and the binding signal was 0.0847 normalized occupancy. Work on CCTCGTGC yielded a binding signal of 0.133 normalized occupancy. In the case of GCCACGCC, the binding signal is reported as 0.0925 normalized occupancy. ACCGTGGC was tested, and the binding signal was 0.0752 normalized occupancy. In the case of ACCCCGTG, the binding signal is reported as 0.108 normalized occupancy. Sequence ACGAAAAG has a binding signal of 0.0718 normalized occupancy. For CATGCTAG, the binding signal was 0.106 normalized occupancy. Sequence ACATGCTC has a binding signal of 0.106 normalized occupancy. With CAAGCGCG the binding signal was 0.0759 normalized occupancy. With AGGCACAC the binding signal was 0.0801 normalized occupancy. With AGTGTGAC the binding signal was 0.089 normalized occupancy. CTAGAAGA was tested, and the binding signal was 0.0731 normalized occupancy. Sequence ACGTGCCT has a binding signal of 0.0959 normalized occupancy. With ACACGCTC the binding signal was 0.0924 normalized occupancy. Work on ATGATGTG yielded a binding signal of 0.088 normalized occupancy. GCGTTCAC gave a binding signal of 0.0758 normalized occupancy. Sequence CGTCACGA has a binding signal of 0.0766 normalized occupancy. For AGGCATTG, the binding signal was 0.0775 normalized occupancy. ATTGCGCG gave a binding signal of 0.0747 normalized occupancy. In the case of CCATATGG, the binding signal is reported as 0.123 normalized occupancy. CACGTGAA was tested, and the binding signal was 0.231 normalized occupancy. Sequence CCGCCCTA has a binding signal of 0.0723 normalized occupancy. GCACCAGC showed a binding signal of 0.0755 normalized occupancy. ATAATACC gave a binding signal of 0.08 normalized occupancy. Sequence GGATTTGA has a binding signal of 0.0761 normalized occupancy. In the case of GTGAATAA, the binding signal is reported as 0.0848 normalized occupancy. ATTCTACC showed a binding signal of 0.0801 normalized occupancy. Work on ACACGCGG yielded a binding signal of 0.143 normalized occupancy. Work on CTACCACA yielded a binding signal of 0.0867 normalized occupancy. CATCTTCA was tested, and the binding signal was 0.0786 normalized occupancy. CCGCTTAC showed a binding signal of 0.0724 normalized occupancy. GTTTGTGA gave a binding signal of 0.0718 normalized occupancy. In the case of AGTGCACA, the binding signal is reported as 0.0838 normalized occupancy. Work on ACACGCCT yielded a binding signal of 0.0971 normalized occupancy. Sequence TCACGCAA has a binding signal of 0.0764 normalized occupancy. In the case of GCTGACGA, the binding signal is reported as 0.072 normalized occupancy. For CCGTGAGA, the binding signal was 0.0755 normalized occupancy. With ACGTGTAC the binding signal was 0.0984 normalized occupancy. For ACCTAAAT, the binding signal was 0.073 normalized occupancy. For CATGGCTC, the binding signal was 0.09 normalized occupancy. In the case of GTCTTCAA, the binding signal is reported as 0.0773 normalized occupancy. GCCTGGCA showed a binding signal of 0.0722 normalized occupancy. In the case of AACGTTGA, the binding signal is reported as 0.0764 normalized occupancy. With AGCATGCT the binding signal was 0.134 normalized occupancy. In the case of GCGTGCAA, the binding signal is reported as 0.0963 normalized occupancy. CGTGGGAC was tested, and the binding signal was 0.096 normalized occupancy. TCACATAA was tested, and the binding signal was 0.0812 normalized occupancy. CAGTAAAC showed a binding signal of 0.0746 normalized occupancy. CATGCAAG gave a binding signal of 0.0837 normalized occupancy. AACATGGG showed a binding signal of 0.0935 normalized occupancy. Sequence CCCACGCA has a binding signal of 0.0903 normalized occupancy. With ACGCACGA the binding signal was 0.091 normalized occupancy. Work on ATACGCAC yielded a binding signal of 0.0799 normalized occupancy. Work on CTGCATGA yielded a binding signal of 0.083 normalized occupancy. AGCTGAAA was tested, and the binding signal was 0.0723 normalized occupancy. CGCGCGAG gave a binding signal of 0.0787 normalized occupancy. CAGGCGGG gave a binding signal of 0.0747 normalized occupancy.
